Screens deposited in PubChem BioAssay by several laboratories.
Compounds with a hit are over-represented: about 5.9% of the library has one in this group of screens.
HSP90 refold inh = inhibitors of HSP90 luciferase refolding in rabbit reticulocyte lysate; 0.91% of 290,000 active; inhibition, % at 5.6 µM; luciferase refolding luminescence, 3 h;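 active = inhibition above the screen-wide mean plus 3 SD, computed separately per campaign, cut at about 16% in these data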;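 note: 0% = DMSO wells and 100% = 60 µM geldanamycin wells; inhibitors lower the luminescence because luciferase stays unfolded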
FXN GAA850 act = activators of GAA850 frataxin (FXN) promoter | HEK293 lucGAA850 FXN promoter luciferase reporter, 24 h; percent of 10 µM SAHA response | activation, % at 6 µM | 0.56% of 360,000 active;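 active = activation above the average of all compounds screened plus 3 SD, cutoff fixed separately per campaign, cut at about 7.5% in these data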;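 note: 0% = DMSO wells and 100% = 10 µM SAHA wells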
AHR act = activates the human aryl hydrocarbon receptor; P35869; AHR-responsive luciferase reporter cells, luminescence; activation, % at 5 µM; 2.5% of 320,000 active; in the data active = activation above about 47%;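 note: 0% = vehicle wells and 100% = reference agonist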
Target sequence (P35869 whole entry, looked up): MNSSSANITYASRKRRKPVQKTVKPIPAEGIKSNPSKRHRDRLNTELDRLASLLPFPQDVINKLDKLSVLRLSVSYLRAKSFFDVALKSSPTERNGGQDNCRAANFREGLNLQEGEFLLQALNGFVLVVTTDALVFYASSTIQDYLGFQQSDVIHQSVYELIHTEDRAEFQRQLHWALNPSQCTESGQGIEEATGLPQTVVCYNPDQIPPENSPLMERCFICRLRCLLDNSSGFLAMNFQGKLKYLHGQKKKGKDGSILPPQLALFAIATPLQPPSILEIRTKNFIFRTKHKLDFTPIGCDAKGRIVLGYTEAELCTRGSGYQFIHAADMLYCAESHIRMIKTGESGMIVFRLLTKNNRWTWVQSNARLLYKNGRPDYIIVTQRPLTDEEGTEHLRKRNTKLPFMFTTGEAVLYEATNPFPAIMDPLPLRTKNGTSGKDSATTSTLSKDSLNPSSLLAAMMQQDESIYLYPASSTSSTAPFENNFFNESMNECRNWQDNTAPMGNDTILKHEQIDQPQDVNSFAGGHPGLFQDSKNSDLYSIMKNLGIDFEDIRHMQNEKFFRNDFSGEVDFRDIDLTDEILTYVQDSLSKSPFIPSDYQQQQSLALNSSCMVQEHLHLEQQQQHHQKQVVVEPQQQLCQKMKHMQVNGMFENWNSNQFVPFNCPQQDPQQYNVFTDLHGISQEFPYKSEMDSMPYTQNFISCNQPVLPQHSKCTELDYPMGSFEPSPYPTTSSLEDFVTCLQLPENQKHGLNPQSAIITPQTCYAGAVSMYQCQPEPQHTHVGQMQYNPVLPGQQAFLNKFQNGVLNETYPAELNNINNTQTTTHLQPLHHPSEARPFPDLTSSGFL
NR0B1 inh = NR0B1 (DAX1) inhibition. 0.99% of 340,000 active. P51843. AID 504766. inhibition, % at 6.75 µM. HEK293 Gal4-DAX1 luciferase reporter, luminescence;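 active = inhibition above the mean over all tested compounds plus 3 SD, cut at about 4.2% in these data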;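 note: 0% = DAX1-transfected cells with DMSO and 100% = empty-vector control cells with DMSO; inhibition shows as a rise in luminescence from relieved DAX1 repression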
HSF1 inh = HSF1 inhibition; NIH3T3-HGL HSE-luciferase, MG132-induced, luminescence 8 h; hits give low values; activity change, negative = inhibition, % at 7.5 µM (by protocol); AID 2098; 0.77% of 300,000 active;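 active = more than half of replicate wells show activity change below -50%, luminescence cut by over half; inconclusive = some wells, but at most half, below -50%; inactive = no replicate well below -50%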;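 note: luciferase reports HSF-1 transcriptional activity via heat shock element; 0% = median of DMSO wells and -100% = zero luminescence signal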
HSF1 activator = increases HSF-1 driven luciferase reporter signal; NIH3T3-HGL HSF-1 luciferase reporter, MG132, 8 h; 100% = twice DMSO control signal; activation, % at 9 µM; 1.7% of 300,000 active; AID 504408;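 active = mean replicate activation of at least 50% with a set share of replicates each reaching 50%; inconclusive = only one of those two conditions met; inactive = mean below 50% and too few replicates reaching it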;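 note: 0% = median of the neutral control wells and 100% = twice that signal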
Active calls of the source: *.

`CCCCNC(=O)c1ccc2nc(CC)c(N(C)Cc3cccs3)n2c1` gave FXN GAA850 act -5.
`CC1Sc2n(c3ccccc3[n+]2C)N=C1c1ccccc1` (stereo not given) gave HSP90 refold inh 0, FXN GAA850 act 1, AHR act 74*, NR0B1 inh -1, HSF1 inh -9 and HSF1 activator -10.
C=CCc1cc(C)ccc1OCCOCCn1ccnc1 was read as HSP90 refold inh -3, FXN GAA850 act 3, AHR act 55*, NR0B1 inh 0, HSF1 inh -13 and HSF1 activator 2.
`COc1cc(C(=O)Nc2cc(C)cc(C)c2)c(-n2cnnn2)cc1OC` gave HSP90 refold inh 1, FXN GAA850 act -1, AHR act 11 and NR0B1 inh 1.
Screening CC(=O)C[C@@H](O)CC(=O)[C@H]1OC(=O)CCCCCCCCc2ccccc21 returned FXN GAA850 act 3, AHR act 0 and NR0B1 inh 0.
`Fc1ccc(Nc2nc(-c3ccncc3)nc3ccccc23)cc1` gave HSP90 refold inh 2, FXN GAA850 act 2, AHR act 52*, NR0B1 inh 0, HSF1 inh 0 and HSF1 activator -2.
For CCOC(=O)[C@H]1[C@H]2COc3cc(OC)ccc3[C@@H]2N2C(=O)N(c3cccc(Cl)c3)C(=O)[C@@]12C the results were HSP90 refold inh 1, FXN GAA850 act -1, AHR act 3, NR0B1 inh 1, HSF1 inh -2 and HSF1 activator -12.
For O=C(Cc1cccc(NC(=O)C2CCCN(C(=O)C3CCCCC3)C2)c1)Nc1ccc(C(=O)N2CCOCC2)cc1 (stereo not given) the results were FXN GAA850 act 2 and NR0B1 inh 0.
`Cn1nc(-c2ccc(Cl)cc2)c2cc(C(=O)NCCCN3CCOCC3)sc21` gave HSP90 refold inh 2, FXN GAA850 act 2, AHR act 55*, NR0B1 inh 3, HSF1 inh 1 and HSF1 activator 7.
CCCCc1n[nH]c2c1/C(=N/OCC)CC(C)(C)C2 was read as HSP90 refold inh 2, FXN GAA850 act 1, AHR act -1, HSF1 inh -74* and HSF1 activator -77.
C[C@H](CO)N1C[C@H](C)[C@@H](CN(C)Cc2ccccc2F)Oc2ncc(Br)cc2C1=O was read as FXN GAA850 act 1 and NR0B1 inh 3.
CC1CCCC(C)N1C(=O)CSc1nc2ccccc2s1 (stereo not given) was read as HSP90 refold inh -2, FXN GAA850 act 3, AHR act 19, NR0B1 inh 5.0*, HSF1 inh 10 and HSF1 activator 17.
O=C(O)c1ccccc1COc1ccccc1Cl was read as HSP90 refold inh 1, FXN GAA850 act 0, AHR act 2, NR0B1 inh -1, HSF1 inh -56* and HSF1 activator -58.
For COC(=O)C1=NN(C(=O)c2ccccc2)C(O)(c2ccc([N+](=O)[O-])cc2)C1 (stereo not given) the results were HSP90 refold inh 1, FXN GAA850 act 1, NR0B1 inh 0, HSF1 inh 191 and HSF1 activator 273*.
`Cc1ccc(NC(=O)c2ccc(-n3cccn3)c([N+](=O)[O-])c2)cc1` gave HSP90 refold inh -1, FXN GAA850 act -1, AHR act -2, NR0B1 inh -1, HSF1 inh 3 and HSF1 activator 5.
`CCOC1(OCC)OC(c2ccccc2)=C(C#N)C(C=Cc2ccccc2)C1(OCC)OCC` (stereo not given) gave FXN GAA850 act -2 and NR0B1 inh 2.
C=CCSC1=C(C#N)C(c2cccc(OC)c2)CC(=O)N1 (stereo not given) was read as HSP90 refold inh 0, FXN GAA850 act 0, AHR act 0, NR0B1 inh -1, HSF1 inh 8 and HSF1 activator 51*.
For COc1ccc(-c2nnc(Nc3nc4c(OC)cccc4s3)o2)cc1 the results were HSP90 refold inh 2, FXN GAA850 act 4, AHR act 75*, NR0B1 inh 0, HSF1 inh -4 and HSF1 activator 6.
For CC1(C)Cc2c(c(-c3ccco3)nc3sc4c(NCCN5CCOCC5)ncnc4c23)CO1 the results were HSP90 refold inh 3, FXN GAA850 act 4, AHR act 0, NR0B1 inh -2, HSF1 inh 5 and HSF1 activator 19.
For Cc1ccccc1-c1cc(=O)c2c(O)cccc2o1 the results were FXN GAA850 act 1, AHR act 0, NR0B1 inh -1, HSF1 inh 27 and HSF1 activator 57*.
Screening CCOc1nc(-c2ccncc2)nc2ccccc12 returned HSP90 refold inh 1, FXN GAA850 act 3, AHR act 114*, NR0B1 inh 1, HSF1 inh 1 and HSF1 activator 27.
For CCC(=O)Nc1ccc(S(=O)(=O)Nc2nccs2)cc1 the results were HSP90 refold inh -3, FXN GAA850 act -1, AHR act 2, NR0B1 inh 4.3*, HSF1 inh -4 and HSF1 activator -4.
Screening COc1cc(C(=O)NC(=S)Nc2nccs2)cc(OC)c1OC returned HSP90 refold inh 2, FXN GAA850 act 2, AHR act 79*, NR0B1 inh 1, HSF1 inh -3 and HSF1 activator 36.
`O=[N+]([O-])c1cc(Cl)ccc1Sc1ccccn1` gave HSP90 refold inh 5, FXN GAA850 act 2, AHR act -1, NR0B1 inh -2, HSF1 inh 11 and HSF1 activator 37.
Screening C[C@H]1CN([C@@H](C)CO)S(=O)(=O)c2ccc(Br)cc2O[C@@H]1CN(C)C(=O)Cc1cccnc1 returned FXN GAA850 act 1 and NR0B1 inh 0.
Screening COC(=O)c1cnn(-c2ccccc2)c1C(OC)OC returned HSP90 refold inh 2, FXN GAA850 act 0, AHR act 0, NR0B1 inh 4.5*, HSF1 inh 0 and HSF1 activator -4.
Cc1cccc(-c2noc(CCC(=O)NCCc3ccccc3)n2)c1 was read as HSP90 refold inh 3, FXN GAA850 act 0, AHR act 1, NR0B1 inh -1, HSF1 inh -4 and HSF1 activator -4.
`Cc1ccc2ncnc(Nc3ccc(C)c(C)c3)c2c1` gave HSP90 refold inh 1, FXN GAA850 act -3, AHR act 50*, NR0B1 inh -2, HSF1 inh -9 and HSF1 activator 5.
CCCS(=O)(=O)NC(=O)C1(C)CCCN(C(=O)CCc2cccs2)C1 (stereo not given) was read as FXN GAA850 act 2.
For Cc1cccc(NC(=O)c2ccc(COc3ccc4ccccc4c3)o2)n1 the results were HSP90 refold inh 9, FXN GAA850 act 7, AHR act 38, NR0B1 inh 0, HSF1 inh 51 and HSF1 activator 68*.
O=C(Cc1coc2ccc3ccccc3c12)NC1CCCc2ccccc21 (stereo not given) was read as HSP90 refold inh 1, FXN GAA850 act 0, AHR act 15, NR0B1 inh -1, HSF1 inh 35 and HSF1 activator 65*.
